Data published in PubChem BioAssay (NCI).
About 83,000 compounds went through this panel and 20% of them were active in at least one assay; those are over-represented in the sample as a whole.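 Testing used 96-well plates and a 48-hour single-concentration exposure. Example: -40 means 40% of the starting cells died.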 Values without a mark were called inactive. The source made the active and inactive calls. How the source made its calls: active means growth percent below 10; inactive means the rest.

Assays:
Test in all cases: NCI-60 one-dose screen, 48 h (100 = growth as untreated, 0 = no growth, -100 = all killed)
Conditions in all cases: 10 µM unless noted
[1] = test system: HCT-15 colon
[2] = test system: HT29 colon
[3] = test system: SNB-19 CNS
[4] = test system: U251 CNS
[5] = test system: PC-3 prostate
[6] = test system: SK-MEL-5 melanoma
[7] = test system: UACC-62 melanoma
[8] = test system: LOX IMVI melanoma
[9] = test system: SK-MEL-28 melanoma
[10] = test system: SK-MEL-2 melanoma
[11] = test system: EKVX NSCLC
[12] = test system: SN12C renal
[13] = test system: UO-31 renal
[14] = test system: TK-10 renal
[15] = test system: ACHN renal
[16] = test system: CAKI-1 renal
[17] = test system: A498 renal
[18] = test system: CCRF-CEM leukemia
[19] = test system: MOLT-4 leukemia
[20] = test system: SNB-75 CNS

CC1OC(n2c3ccccc3c3c4c(c5c6ccccc6[nH]c5c32)C(=O)N(CCN2CCOCC2)C4=O)CC(O)C1O (configuration not stated)
growth [1]: 26.5%
growth [2]: 13.4%
growth [3]: 21.5%
growth [4]: 10.4%
growth [5]: 34%
growth [6]: 5.46% (active)
growth [7]: 21.1%
growth [8]: 2.7% (active)
growth [9]: 67.6%
growth [10]: 99.7%
growth [11]: 56.7%
growth [12]: 19.8%
growth [13]: 25.5%
growth [14]: 58.5%
growth [15]: 8.9% (active)
growth [16]: 14.9%
growth [17]: 47.5%
growth [18]: 27%
growth [19]: 6.7% (active)

Cc1cc(-c2ccccc2)on1
growth [1]: 101%
growth [2]: 106%
growth [3]: 104%
growth [4]: 108%
growth [5]: 97.7%
growth [6]: 109%
growth [7]: 110%
growth [8]: 99.4%
growth [9]: 109%
growth [10]: 107%
growth [11]: 103%
growth [12]: 103%
growth [13]: 82.5%
growth [14]: 110%
growth [15]: 103%
growth [16]: 98.2%
growth [17]: 126%
growth [18]: 97.8%
growth [19]: 92.4%

CCCCCCCCCCCCCC
growth [1]: 106%
growth [20]: 72.4%
growth [5]: 88.1%
growth [6]: 108%
growth [8]: 94.9%
growth [9]: 106%
growth [11]: 95.2%
growth [13]: 98.6%
growth [15]: 111%
growth [16]: 98.9%
growth [18]: 90.4%
growth [19]: 111%

CCNC(=O)c1ccc2c(c1)nc(-c1ccc(Cl)cc1)n2-c1cc(C(C)(C)C)[nH]n1
growth [1]: 45.2%
growth [2]: 26%
growth [3]: 60.5%
growth [4]: 46.5%
growth [5]: 44%
growth [6]: 11.5%
growth [7]: 38.6%
growth [8]: 33.1%
growth [9]: 41.6%
growth [10]: 46.6%
growth [11]: 42.8%
growth [12]: 76.4%
growth [13]: 37.5%
growth [14]: 89.7%
growth [15]: 52%
growth [16]: 18.5%
growth [17]: 57.9%
growth [18]: 34.3%
growth [19]: 20.9%

CN1C(=O)C(C(=O)/C=C/c2ccccc2C(=O)O)C(=O)N(C)C1=O
growth [1]: 110%
growth [2]: 98.8%
growth [3]: 105%
growth [4]: 97%
growth [5]: 96.4%
growth [6]: 108%
growth [7]: 95%
growth [8]: 94.7%
growth [9]: 109%
growth [10]: 106%
growth [11]: 105%
growth [12]: 101%
growth [13]: 87%
growth [14]: 102%
growth [15]: 108%
growth [16]: 90%
growth [17]: 104%
growth [18]: 91.9%
growth [19]: 97.1%

CC(C)CC1NC(=O)C(CC(C)C)N(CO)C1=O (configuration not stated)
growth [1]: 103%
growth [2]: 94.3%
growth [3]: 99.6%
growth [4]: 111%
growth [5]: 97.3%
growth [6]: 104%
growth [7]: 96.9%
growth [8]: 106%
growth [9]: 121%
growth [10]: 93.9%
growth [11]: 115%
growth [12]: 99.4%
growth [13]: 84.5%
growth [14]: 97.9%
growth [15]: 108%
growth [16]: 99.8%
growth [17]: 95.9%
growth [18]: 84.7%
growth [19]: 92.7%

COc1ccccc1/C=N\Nc1ccc([N+](=O)[O-])cn1
growth [1]: 102%
growth [2]: 107%
growth [3]: 103%
growth [4]: 101%
growth [5]: 98.8%
growth [6]: 102%
growth [7]: 100%
growth [8]: 98.5%
growth [9]: 120%
growth [10]: 102%
growth [11]: 92.8%
growth [12]: 109%
growth [13]: 90.8%
growth [14]: 111%
growth [15]: 109%
growth [16]: 90.4%
growth [17]: 106%
growth [18]: 106%
growth [19]: 103%

COc1ccc(-n2nc(C(=O)Nc3ccc(F)cc3)nc2-c2cc(OC)c(OC)c(OC)c2)cc1
growth [1]: 82.2%
growth [2]: 95.8%
growth [5]: 79.2%
growth [6]: 80.3%
growth [7]: 83.7%
growth [8]: 94.3%
growth [9]: 119%
growth [10]: 102%
growth [12]: 92.4%
growth [13]: 51.6%
growth [14]: 112%
growth [15]: 89.8%
growth [17]: 66.6%
growth [18]: 83.2%
growth [19]: 69.9%

O=C(CSc1nnc(Cc2ccccc2Nc2c(Cl)cccc2Cl)n1-c1ccccc1)N1N=C(c2ccc3ccccc3c2)CC1c1ccc(Cl)cc1 (configuration not stated)
growth [1]: 98.9%
growth [2]: 86.2%
growth [3]: 95.1%
growth [4]: 98.3%
growth [5]: 87.1%
growth [6]: 104%
growth [7]: 87.6%
growth [8]: 94%
growth [9]: 112%
growth [10]: 103%
growth [11]: 93.5%
growth [12]: 96.6%
growth [13]: 80%
growth [14]: 95.5%
growth [16]: 92.7%
growth [17]: 102%
growth [18]: 113%
growth [19]: 98.4%

Fc1ccc(-c2nc(-c3ccc(-c4nc5ccc(F)cc5[nH]4)cc3)no2)cc1
growth [1]: 86.1%
growth [2]: 84.7%
growth [3]: 82.5%
growth [4]: 82.9%
growth [5]: 68.7%
growth [6]: 74.4%
growth [7]: 75.5%
growth [8]: 43.5%
growth [9]: 80.5%
growth [10]: 102%
growth [11]: 85.1%
growth [12]: 84.3%
growth [13]: 84.4%
growth [14]: 119%
growth [15]: 71%
growth [16]: 81.3%
growth [17]: 79.6%
growth [18]: 74.9%
growth [19]: 94.8%

FC(F)(F)c1cc(-c2nnc3n2N=C(Cl)CS3)cc(C(F)(F)F)c1
growth [1]: 96.8%
growth [2]: 113%
growth [3]: 107%
growth [5]: 96.2%
growth [6]: 98.9%
growth [7]: 101%
growth [8]: 77.1%
growth [9]: 134%
growth [10]: 123%
growth [12]: 82.1%
growth [13]: 97.9%
growth [14]: 118%
growth [15]: 110%
growth [17]: 108%
growth [18]: 20.5%
growth [19]: -17.6% (active)

O=C(Nc1cccc(-n2ccc3c(NC(=O)c4ccccc4)nccc32)c1)c1ccc(Cl)c(Cl)c1
growth [1]: -62% (active)
growth [20]: 2.32% (active)
growth [3]: -40.3% (active)
growth [5]: -60.5% (active)
growth [6]: -100% (active)
growth [7]: -61.3% (active)
growth [8]: -84.4% (active)
growth [9]: -60.4% (active)
growth [11]: -33.3% (active)
growth [12]: -83.8% (active)
growth [13]: -78.1% (active)
growth [16]: -71.7% (active)
growth [17]: -2.71% (active)
growth [18]: -41.6% (active)

CC1(C)OC2OC3C(CN)OC(c4ccccc4)OC3C2O1 (configuration not stated)
growth [1]: 125%
growth [2]: 106%
growth [3]: 110%
growth [4]: 104%
growth [5]: 97.1%
growth [6]: 106%
growth [7]: 105%
growth [8]: 97.9%
growth [9]: 114%
growth [10]: 103%
growth [11]: 103%
growth [12]: 103%
growth [13]: 103%
growth [14]: 104%
growth [15]: 103%
growth [16]: 92.5%
growth [17]: 96.8%
growth [18]: 104%
growth [19]: 5.53% (active)
